In the library only some 17% were active in any assay of this set; here they are far more common.
HepG2 viability – HepG2 cytotoxicity, counter-screen for TGF-b inhibitors | AID 588856 | HepG2 CAGA-GFP viability, ATP luminescence, 18 h | 0.76% of 410,000 active | Potency, µM (series often up to 46.1 µM), actives largely listed as cytotoxic
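CellTiter-Glo luminescence gave cytotoxicity after 18 hours at 37 degrees C. The cells were HepG2 CAGA-GFP in 1% FBS DMEM, stimulated with 500 pg/mL TGF-beta after compound addition. %Activity was normalised to no-cell wells (complete cell-killing) and DMSO (no toxicity), and curves were fitted and classified.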
HT1080NT lethal – kills 2HG-producing HT-1080-NT fibrosarcoma cells. HT-1080-NT fibrosarcoma viability, CellTiter-Glo ATP luminescence, 48 h. Potency, µM (doses to about 46.1 µM), hits mostly cytotoxic. 1.6% of 360,000 active;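 also: NT is the 2HG producing partner of a matched IDH1 knockdown line; nearly all actives have a fitted effect of over 55% in size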
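Viability by CellTiter-Glo luminescence after 48 h compound exposure at 37C of HT-1080-NT cells (750/well, RPMI, 5% FBS). % activity scaled between DMSO wells and medium-only wells, then curve-fitted and categorized by curve class.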
TDP1 cell CPT – DT40-hTDP1 cell growth loss with CPT. 12% of 420,000 active. AID 686979. Potency, µM (highest dose often 46.2 µM), most hits filed as inhibitors. chicken DT40 Tdp1-/-;hTDP1 cells + 20 nM CPT, ATP luminescence, 48 h; also: nearly all actives have a fitted effect of over 55% in size
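Chicken DT40 Tdp1-/- cells complemented with human TDP1, 400 cells/well, exposed to compounds plus 20 nM camptothecin for at least 48 h at 37 C; viability read as ATP content by CellTiter-Glo luminescence.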
TGFb inhibitor – TGF-b pathway inhibition; HepG2 CAGA-GFP TGF-b/SMAD3 reporter, GFP fluorescence, 18 h; TGF-beta stimulated, 500 pg/mL final; Potency, µM (titrated, usually from 46.1 µM), hits mostly inhibitors; 1.2% of 410,000 active; AID 588855; also: nearly all actives have a fitted effect of over 65% in size
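Inhibition of TGF-beta-driven CAGA-GFP reporter expression in HEPG2 cells is measured by cellular GFP fluorescence after 18 h stimulation with 500 pg/mL recombinant TGF-beta in 1% FBS medium at 37 degrees C.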
HT1080 IDH1KD tx – kills HT-1080 cells with IDH1 knockdown; HT-1080 IDH1 knockdown viability, ATP luminescence, 48 h; Potency, µM (doses to about 46.1 µM), actives largely listed as cytotoxic; 2% of 360,000 active; AID 686971
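Assay cells: HT-1080 with IDH1 knockdown, 750 per well, RPMI/5% FBS. Exposure: 48 h at 37 °C following 2 h pre-incubation. Read: CellTiter-Glo luminescence; fitted concentration-response, curve class assigned.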
TDP1 cell noCPT – qHTS for Inhibitors of human tyrosyl-DNA phosphodiesterase 1 (TDP1): qHTS in cells in absence of CPT. DT40 Tdp1-/- hTDP1 cells, no CPT, ATP luminescence, 48 h. 15% of 420,000 active. AID 686978, 2013. Potency, µM (highest dose often 46.2 µM), usual class: inhibitors; also: nearly all actives have a fitted effect of over 55% in size
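No-CPT arm: Tdp1-/-;hTDP1 DT40 cells (400/well) plus compounds, incubated ≥48 hr at 37 °C. Readout CellTiter-Glo luminescence.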
Numbers stand for hits; n = inactive; u = inconclusive; x = not tested or not shown; ! = not active in a repeat. Calls follow the shape of the dose curve; as a rule, active = well fitted curve in the direction sought with a large enough effect; inconclusive = small, poorly fitted or top-dose-only effect, or another doubt; inactive = no such curve, though single readings can be large; an effect the other way counts as inactive or inconclusive.

SMILES | HepG2 viability | HT1080NT lethal | TDP1 cell CPT | TGFb inhibitor | HT1080 IDH1KD tx | TDP1 cell noCPT
CCOC(=O)c1c(Nc2cccc(C)c2)nnc(-c2ccccc2)c1-c1ccccc1 | n | x | u | u | x | 16.4µM
CC1CN(S(=O)(=O)c2ccc(C(=O)Nc3nnc(-c4ccccn4)o3)cc2)CC(C)O1 (stereo not drawn) | n | n | n | n | n | n
CCOC(=O)c1c(NC(=O)c2cccc(N3C(=O)CCC3=O)c2)sc(C)c1C | n | n | u | n | n | u
CC(=O)OC(C)C1C2=C(C(=O)CC1(C)O)C(=O)c1c(ccc(-c3ccc4c(c3O)C(=O)C3=C(C4=O)C(C(C)OC(C)=O)C(C)(O)CC3=O)c1O)C2=O (stereo not drawn) | n | n | 1.16µM | u | n | 1.46µM
O=C(NCC(=O)N1CCC(Cc2ccccc2)CC1)c1ccc(Cl)cc1 | n | n | 16µM | n | n | u
COc1ccc(C2C(C(=O)O)CCC(=O)N2c2ccc(C)cc2)cc1OC (stereo not drawn) | n | n | n | n | n | n
COC(=O)N1CCC2(CCCN(c3ccccn3)C2)CC1 | x | x | n | x | x | n
O=C(N/N=C/c1c(O)ccc2ccccc12)c1ccc(CO)nc1 | n | n | 4.6µM | n | u | 4.6µM
Cc1ccc(CSc2nnc3[nH]c(=O)cc(-c4ccccc4)n23)cc1 | n | x | n | n | x | n
Cc1ccc(CNC(=O)C2CCC(=O)N(C3CC3)C2)cc1 (stereo not drawn) | n | n | n | n | n | n
CCOC(=O)C1=C(C)N=C2SC(C)C(=O)N2C1c1ccc(OCC)c(OCC)c1 (stereo not drawn) | n | n | n | n | n | u
CCCCOc1ccc(C(=O)NCC(=O)NCC(=O)OCC)cc1 | n | n | 16µM | n | n | u
COCCNC(=O)NC1(C(F)(F)F)Oc2ccc(Cl)cc2O1 (stereo not drawn) | n | u | 18.4µM | n | u | 13µM
Cc1cc(C)cc(OCC(=O)Nc2ccc(S(=O)(=O)Nc3onc(C)c3C)cc2)c1 | n | x | n | n | x | n
COc1ccc(C(=O)Nc2cc(-c3nc4ccccc4s3)ccc2OC)cc1 | n | x | 3.3µM | n | x | 5.2µM
CC(C)c1ccc(NC(=O)CN2C(=O)COc3ccc(S(=O)(=O)N4CCOCC4)cc32)cc1 | n | n | n | u | n | n
O=[N+]([O-])c1ccc2c(c1)C=C/C2=C\c1ccc(C=S)cc1 | n | x | u | n | x | 11.2µM
COc1cccc(-c2nnc(NC(C)=O)o2)c1 | n | n | n | n | n | n
COC(=O)c1ccc(CNC(=O)c2ccccc2C(=O)NCC2(CBr)OCCO2)cc1 | n | n | n | n | n | n
COc1ccc(C(=O)NCC(c2ccco2)N2CCc3ccccc32)cc1 (stereo not drawn) | n | 4.11µM | 3.66µM | u | 5.8µM | 2.59µM
CCOCCCNC(=S)NCCNc1nc2c(C)cccc2cc1C#N | n | u | u | u | n | u
COc1ccc(C(=O)COC(=O)c2sc(C)nc2C)cc1F | n | n | n | n | n | n
CCOC(=O)c1c(CN2CCNCC2)nc2ccc(Cl)cc2c1-c1ccccc1 | n | n | 4.61µM | 15.8µM | u | 4.61µM
O=S1(=O)N[C@@H](Cc2ccccc2)COc2cccc(N3CCN(Cc4ccccc4F)CC3)c21 | x | u | u | x | u | 18.4µM
COC(=O)c1sccc1NC(=O)c1cc2c(s1)CCCC2 | n | n | n | n | n | 10µM
SMILES | HepG2 viability | HT1080NT lethal | TDP1 cell CPT | TGFb inhibitor | HT1080 IDH1KD tx | TDP1 cell noCPT
CCN(CC)c1ccc(/C=N/Nc2nc(C)cc(=O)[nH]2)c(O)c1 | n | n | 0.021µM | u | u | 0.021µM
CC1(C)CN(C(Cc2ccccc2)C(N)=O)C1=O (stereo not drawn) | n | n | n | n | n | n
CC(=O)OCCCNc1cc(SCc2ccco2)c2nonc2c1[N+](=O)[O-] | n | n | 21µM | u | n | u
CCCN1C(=O)c2[nH]nc(-c3ccccc3O)c2C1c1ccc(OCc2ccccc2)c(OC)c1 (stereo not drawn) | n | x | 16µM | 13µM | x | 16µM
COC(=O)c1csc(C2OC(CO)C(O)C2O)n1 (stereo not drawn) | n | n | n | n | n | n
COc1ccc(OC)c(Nc2cc(-c3ccccc3)nc(N)n2)c1 | n | 1.5µM | 0.65µM | n | 1.5µM | 0.73µM
CC(=O)N1CCc2c(sc3c2c(=O)n(CCc2ccccc2)c(=O)n3CC(=O)Nc2ccccc2F)C1 | n | x | u | n | x | u
CN1CCN(C(=O)C[C@@H]2CC[C@@H]3[C@H](COC[C@@H](O)CN3Cc3cccc(Cl)c3)O2)CC1 | x | n | n | x | n | n
Cc1ccc2[nH]c(=O)c(CN(Cc3ccc4c(c3)OCO4)Cc3nnnn3Cc3ccco3)cc2c1 | n | n | 12µM | u | n | u
COc1ccc(S(=O)(=O)NCc2cccnc2)c2ccccc12 | n | n | n | n | n | n
Cc1[nH]n(-c2ccccc2)c(=O)c1C=Nc1ccc(S(=O)(=O)Nc2nccs2)cc1 | n | n | u | n | n | n
CC1CCN(C(=O)COC(=O)c2c[nH]c3ccccc23)CC1 | n | n | n | n | n | n
OCCn1c(-c2ccc(F)cc2)csc1=Nc1ccccc1 | n | n | u | n | n | 20.6µM
CCN1CCN(C(=O)CNC(=O)c2nn(-c3ccc(OC)cc3)c(=O)c3ccccc23)CC1 | n | n | n | n | n | n
Cc1cccc(-n2ncc(C(=O)NCc3ccco3)c2C2CCN(C(=O)OC(C)(C)C)CC2)c1 | n | x | 16µM | u | x | u
O=C(CCl)Nc1c2c(nn1-c1ccccc1)CSC2 | n | u | 20.6µM | u | u | 14.6µM
COC(=O)[C@@]12C[C@@H](CC(=O)N3CCN(C(=O)c4ccco4)CC3)C(=O)N(CCc3ccc(OC)c(OC)c3)C1=CCC(C)(C)C2 | x | n | u | x | n | u
Cc1ccc(S(=O)(=O)N2CCN(C(=O)c3ccc(OCc4c(C)noc4C)cc3)CC2)cc1 | n | n | u | n | n | u
CCOC(=O)N1CCC(NC(=O)c2cc(C(=O)NCc3ccc(F)cc3)ccc2CO)CC1 | n | n | u | n | n | 12µM
O=C(N/N=C/c1c(O)n(-c2ccccc2Cl)c(=O)c2ccccc12)c1cccnc1 | n | 6.51µM | u | n | 9.2µM | n
C=CCNC(=S)N1CCC(C(=O)c2ccc(Cl)cc2)CC1 | n | n | 16.4µM | n | n | u
COC(=O)c1cc2ccsc2n1Cc1ccccc1F | n | n | n | n | n | n
CCN(CC)CCCNC(=O)c1cnc(SC)nc1-c1ccccc1 | n | x | n | n | x | n

Bioassay records as filed in PubChem BioAssay.
